# Source: PubChem BioAssay AID720489 (Milwaukee Institute for Drug Discovery, 2013)
# This is one part of the list. Unmarked numbers belong to inactive results.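 Rule for the calls: active = fluorescence interference ratio at or below 0.8 quencher or at or above a set limitenhancer; inactive = the rest.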
# Assay: Cy5-DNA-NS3h complex fluorescence interference, confirmation, artefact control for HCV NS3 helicase inhibitor project, biochemical, ChemBridge library (AID 720489);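 note: ratio of compound fluorescence to mean of negative controls so 1 means no interference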
# Conditions: Cy5-dT15 DNA/NS3h fluorescence interference counterscreen; at 100 µM
structure (smiles),measurement,value
CCOc1cc(C=C2C(=O)NC(=O)NC2=O)cc(Br)c1OCCOc1ccccc1C,fluorescence interference ratio,0.809
